# Inconclusive results are not listed. Activity calls are given as the source filed them. How the source made its calls, unless noted: active means hit-call score of the fitted dose curve at least 0.9, where 1 is the maximum; inconclusive means response in the unintended direction; inactive means score below 0.9.
# Experiments:
# [1] = molecular target: Glutamate receptor ionotropic, kainate 1 (Rattus norvegicus) (UniProt P22756); assay: NVS_IC_rKAR: NovaScreen (NVS) Ion Channel Assay for rat Kainic Acid Receptors (KAR) (AID 2283334; active means hit-call score of the fitted dose curve at least 0.9, where 1 is the maximum; inactive means score below 0.9)
# Outline: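 Radioligand displacement binding using rat forebrain membranes, 1 h incubation, filter-based scintillation counting. Screened in duplicate at 25 uM, with actives retested in concentration-response up to 50 uM; fitted against DMSO.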
# [2] = molecular target: rat Peripheral-type Benzodiazepine Receptor (PBR), Tspo (gene 24230) (UniProt P16257); assay: NVS_MP_rPBR: NovaScreen (NVS) Membrane Protein Assay for rat Peripheral-type Benzodiazepine Receptor (PBR) (AID 2283335)
# Outline: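 Radioligand displacement, rat kidney membrane prep, 1 h exposure, filter-based scintillation read; DMSO baseline, loss-of-signal scored. Primary screen at 25 uM in duplicate, actives followed up in concentration series.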
# [3] = molecular target: bovine Gamma-Aminobutyric Acid Type A Receptor Agonist (GABAR Agonist), GABRA1 (gene 780973) (UniProt P08219); assay: NVS_LGIC_bGABAR_Agonist: NovaScreen (NVS) Ligand-Gated Ion Channel Assay for bovine Gamma-Aminobutyric Acid Type A Receptor Agonist (GABAR Agonist) (AID 2283338)
# Outline: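 Radioligand binding to bovine cerebellar membranes in agonist format, read by filter-based scintillation counting after 1 h. Primary screen in duplicate at 25 uM, with actives followed in concentration series. Gain of signal versus DMSO.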
# [4] = NVS_IC_rCaBTZCHL: NovaScreen (NVS) Ion Channel Assay for Calcium Channel, Type L, Benzothiazepine Site (CaBTZCHL) (AID 2283337)
# Description: NVS_IC_rCaBTZCHL is a biochemical, single-readout assay that uses extracted gene-proteins from Rat cortical membranes in a tissue-based cell-free assay. Measurements were taken 1.5 hours after chemical dosing in a 48-well plate.NVS_IC_rCaBTZCHL is one of one assay component(s) measured or calculated from the NVS_IC_rCaBTZCHL assay. It is designed to make measurements of radioligand binding, a form of binding reporter, as detected with scintillation counting signals by Filter-based radiodetection technology.Data from the assay component NVS_IC_rCaBTZCHL was analyzed into 1 assay endpoint. This assay endpoint, NVS_IC_rCaBTZCHL, was analyzed in the positive analysis fitting direction relative to DMSO as the negative control and baseline of activity. Using a type of binding reporter, loss-of-signal activity can be used to understand changes in the binding as they relate to the gene Cacna1a. Furthermore, this assay endpoint can be referred to as a primary readout, because the performed assay has only produced 1 assay endpoint. To generalize the intended target to other relatable targets, this assay endpoint is annotated to the ion channel intended target family, where the subfamily is calcium channel.
# (§1) Binding assays used specific radioligands (tritiated, iodinated) with non-radioactive competitive displacement ligands in agonist or antagonist protocols (as indicated) and various reference compounds and inhibitors to titrate specific binding to receptors and transporters. Most enzyme assays (CYPs, kinases, phosphatases, proteases, HDACs) used recombinant protein and specific substrates (fluorescence mostly, some colorimetric and radioactive) and inhibitors, followed by a biochemical separation of substrate and product. All assays for the biochemical HTS were initially run in duplicate at a single concentration (10 uM for CYP450 assays and 25 uM for all others). […] Each assay was run with positive and negative controls, and concurrent controls on every plate. The follow-up (secondary) screen tested active chemical-pairs in concentration series, as well as a few additional assays not tested in the primary screen, some selected negative inactives, and several cases re-run in the concentration series for confirmatory purposes.
# [5] = tested on: guinea pig Histamine Receptor (H2), gene 100729734; assay: NVS_GPCR_gH2: NovaScreen (NVS) G Protein-Coupled Receptor Assay for guinea pig Histamine Receptor (H2) (AID 2283342)
# Outline: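 Radioligand displacement on guinea pig striatal membranes, 1 h after dosing, filter-based scintillation counting; loss of signal versus DMSO. Single-point screen at 25 uM in duplicate, then concentration-response up to 50 uM.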
# [6] = molecular target: Voltage-gated inwardly rectifying potassium channel KCNH2 (Homo sapiens) (UniProt Q12809); assay: NVS_IC_hKhERGCh: NovaScreen (NVS) Ion Channel Assay for human Potassium Channel ERG (KhERGCh) (AID 2283333)
# Description: NVS_IC_hKhERGCh is a biochemical, single-readout assay that uses extracted gene-proteins from CHO in a cell-free assay. Measurements were taken 0.75 hour after chemical dosing in a 48-well plate.NVS_IC_hKhERGCh is one of one assay component(s) measured or calculated from the NVS_IC_hKhERGCh assay. It is designed to make measurements of radioligand binding, a form of binding reporter, as detected with scintillation counting signals by Filter-based radiodetection technology.Data from the assay component NVS_IC_hKhERGCh was analyzed into 1 assay endpoint. This assay endpoint, NVS_IC_hKhERGCh, was analyzed in the positive analysis fitting direction relative to DMSO as the negative control and baseline of activity. Using a type of binding reporter, loss-of-signal activity can be used to understand changes in the binding as they relate to the gene KCNH2. Furthermore, this assay endpoint can be referred to as a primary readout, because the performed assay has only produced 1 assay endpoint. To generalize the intended target to other relatable targets, this assay endpoint is annotated to the ion channel intended target family, where the subfamily is potassium channel.
# as §1
# [7] = molecular target: Small conductance calcium-activated potassium channel protein 1 (Rattus norvegicus) (UniProt P70606); assay: NVS_IC_rKCaCh: NovaScreen (NVS) Ion Channel Assay for rat Potassium Channel, Ca2+ Act., VI (KCaCh) (AID 2283336)
# Description: NVS_IC_rKCaCh is a biochemical, single-readout assay that uses extracted gene-proteins from Rat forebrain membranes in a tissue-based cell-free assay. Measurements were taken 1 hour after chemical dosing in a 96-well plate.NVS_IC_rKCaCh is one of one assay component(s) measured or calculated from the NVS_IC_rKCaCh assay. It is designed to make measurements of radioligand binding, a form of binding reporter, as detected with scintillation counting signals by Filter-based radiodetection technology.Data from the assay component NVS_IC_rKCaCh was analyzed into 1 assay endpoint. This assay endpoint, NVS_IC_rKCaCh, was analyzed in the positive analysis fitting direction relative to DMSO as the negative control and baseline of activity. Using a type of binding reporter, loss-of-signal activity can be used to understand changes in the binding as they relate to the gene Kcnn1. Furthermore, this assay endpoint can be referred to as a primary readout, because the performed assay has only produced 1 assay endpoint. To generalize the intended target to other relatable targets, this assay endpoint is annotated to the ion channel intended target family, where the subfamily is potassium channel.
# as §1, with “The follow-up (secondary) screen tested active chemical-pairs in concentration series, as well as a few additional assays not tested in the primary screen, some selected negative inactives, and several cases re-run in the concentration series for confirmatory purposes.” left out
# [8] = molecular target: rat Glycine Receptor, Strychnine-sensitive (GlyRStrySens), Glra1 (gene 25674) (UniProt P07727); assay: NVS_LGIC_rGlyRStrySens: NovaScreen (NVS) Ligand-Gated Ion Channel Assay for rat Glycine Receptor, Strychnine-sensitive (GlyRStrySens) (AID 2283341)
# Outline: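 Radioligand displacement on rat spinal cord membranes, 1 hr, filter scintillation read-out. Single-concentration duplicate screen at 25 uM; chemicals meeting threshold (e.g., 30% inhibition) rerun in concentration-response up to 50 uM. Loss of binding fitted versus DMSO.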
# [9] = molecular target: rat Glutamate, MK-801 Agonist Site (GluNMDA_MK801), Grin1 (gene 24408) (UniProt P35439); assay: NVS_LGIC_rGluNMDA_MK801_Agonist: NovaScreen (NVS) Ligand-Gated Ion Channel Assay for rat Glutamate, MK-801 Agonist Site (GluNMDA_MK801) (AID 2283340)
# Outline: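 Radioligand binding at MK-801 site in rat forebrain membranes, 1.5 h incubation, filter-based scintillation counting. Initially 25 uM in duplicate; actives then run in concentration-response up to 50 uM, fitted for gain of signal versus DMSO.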
# rat Peripheral-type Benzodiazepine Receptor (PBR), Tspo (gene 24230), sequence (P16257 whole entry, looked up): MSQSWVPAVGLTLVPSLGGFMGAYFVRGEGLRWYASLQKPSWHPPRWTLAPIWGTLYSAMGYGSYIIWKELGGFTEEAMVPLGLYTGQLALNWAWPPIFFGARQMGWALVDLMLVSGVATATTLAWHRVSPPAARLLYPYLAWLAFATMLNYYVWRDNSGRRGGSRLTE
# bovine Gamma-Aminobutyric Acid Type A Receptor Agonist (GABAR Agonist), GABRA1 (gene 780973), sequence (P08219 whole entry, looked up): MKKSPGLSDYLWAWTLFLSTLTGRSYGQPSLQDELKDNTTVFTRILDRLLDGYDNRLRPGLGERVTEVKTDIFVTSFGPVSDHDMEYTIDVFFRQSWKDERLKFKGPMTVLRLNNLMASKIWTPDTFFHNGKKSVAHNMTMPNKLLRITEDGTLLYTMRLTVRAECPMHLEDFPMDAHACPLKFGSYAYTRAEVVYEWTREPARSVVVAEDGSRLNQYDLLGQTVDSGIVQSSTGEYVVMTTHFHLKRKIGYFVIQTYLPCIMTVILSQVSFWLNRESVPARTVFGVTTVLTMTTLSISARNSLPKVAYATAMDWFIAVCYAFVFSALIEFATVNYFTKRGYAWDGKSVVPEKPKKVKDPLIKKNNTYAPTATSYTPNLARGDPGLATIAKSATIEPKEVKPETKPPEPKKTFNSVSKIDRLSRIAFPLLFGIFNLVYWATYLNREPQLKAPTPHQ
# Glutamate receptor ionotropic, kainate 1 (Rattus norvegicus), sequence (P22756 whole entry, looked up): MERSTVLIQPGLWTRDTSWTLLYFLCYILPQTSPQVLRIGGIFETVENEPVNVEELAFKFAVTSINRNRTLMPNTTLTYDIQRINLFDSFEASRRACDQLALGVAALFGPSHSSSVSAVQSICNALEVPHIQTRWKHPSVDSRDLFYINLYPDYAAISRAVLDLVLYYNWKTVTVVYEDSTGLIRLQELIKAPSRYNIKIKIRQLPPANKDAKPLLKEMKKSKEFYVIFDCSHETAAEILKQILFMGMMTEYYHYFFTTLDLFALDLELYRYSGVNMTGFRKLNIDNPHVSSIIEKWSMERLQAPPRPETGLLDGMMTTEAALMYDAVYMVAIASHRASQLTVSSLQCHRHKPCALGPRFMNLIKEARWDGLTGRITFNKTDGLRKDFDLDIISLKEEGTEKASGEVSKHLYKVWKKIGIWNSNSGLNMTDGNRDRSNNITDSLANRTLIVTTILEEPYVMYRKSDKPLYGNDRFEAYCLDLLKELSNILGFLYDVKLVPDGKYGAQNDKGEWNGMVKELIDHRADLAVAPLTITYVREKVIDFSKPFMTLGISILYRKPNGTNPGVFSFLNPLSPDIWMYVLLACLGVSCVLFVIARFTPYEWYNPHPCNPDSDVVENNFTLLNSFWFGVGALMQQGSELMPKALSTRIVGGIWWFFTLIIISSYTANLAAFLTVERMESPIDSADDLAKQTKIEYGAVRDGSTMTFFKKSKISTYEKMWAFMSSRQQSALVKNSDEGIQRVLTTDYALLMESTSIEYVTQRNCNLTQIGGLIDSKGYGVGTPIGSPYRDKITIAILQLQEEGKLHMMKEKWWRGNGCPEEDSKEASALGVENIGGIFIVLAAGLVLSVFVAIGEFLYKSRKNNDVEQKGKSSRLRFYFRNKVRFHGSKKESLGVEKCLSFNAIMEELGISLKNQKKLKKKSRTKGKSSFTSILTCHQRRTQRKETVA
# Voltage-gated inwardly rectifying potassium channel KCNH2 (Homo sapiens), sequence (Q12809 whole entry, looked up): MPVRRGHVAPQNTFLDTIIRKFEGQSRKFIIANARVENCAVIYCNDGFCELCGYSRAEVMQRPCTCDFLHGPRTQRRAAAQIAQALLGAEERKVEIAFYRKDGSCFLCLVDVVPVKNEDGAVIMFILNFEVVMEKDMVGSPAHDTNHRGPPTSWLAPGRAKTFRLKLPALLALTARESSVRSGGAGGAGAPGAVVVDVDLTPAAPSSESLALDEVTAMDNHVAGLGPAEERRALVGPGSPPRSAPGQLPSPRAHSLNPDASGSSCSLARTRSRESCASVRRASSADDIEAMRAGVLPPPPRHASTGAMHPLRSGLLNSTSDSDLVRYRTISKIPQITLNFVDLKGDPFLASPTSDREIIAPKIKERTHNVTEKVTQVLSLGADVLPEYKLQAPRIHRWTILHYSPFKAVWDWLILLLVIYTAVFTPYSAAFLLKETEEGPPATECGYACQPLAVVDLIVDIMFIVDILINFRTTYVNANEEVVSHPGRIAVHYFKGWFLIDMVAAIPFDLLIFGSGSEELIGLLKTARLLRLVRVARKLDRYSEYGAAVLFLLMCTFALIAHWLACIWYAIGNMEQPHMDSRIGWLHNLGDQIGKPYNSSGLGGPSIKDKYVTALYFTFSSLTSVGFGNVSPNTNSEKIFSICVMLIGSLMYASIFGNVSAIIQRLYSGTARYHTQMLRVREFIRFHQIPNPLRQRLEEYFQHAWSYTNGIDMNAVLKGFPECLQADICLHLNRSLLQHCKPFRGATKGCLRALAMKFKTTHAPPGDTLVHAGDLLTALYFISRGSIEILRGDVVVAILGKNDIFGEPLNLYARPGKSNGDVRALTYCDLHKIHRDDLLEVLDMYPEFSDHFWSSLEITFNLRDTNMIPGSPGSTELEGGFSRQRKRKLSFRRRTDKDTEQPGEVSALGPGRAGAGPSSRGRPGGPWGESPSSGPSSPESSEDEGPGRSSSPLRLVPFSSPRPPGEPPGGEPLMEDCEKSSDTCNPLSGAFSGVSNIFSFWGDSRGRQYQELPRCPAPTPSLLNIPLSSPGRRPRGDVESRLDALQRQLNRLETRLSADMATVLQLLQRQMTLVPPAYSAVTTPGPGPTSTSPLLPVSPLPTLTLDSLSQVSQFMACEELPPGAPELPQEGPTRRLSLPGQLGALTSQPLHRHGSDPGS
# rat Glycine Receptor, Strychnine-sensitive (GlyRStrySens), Glra1 (gene 25674), sequence (P07727 whole entry, looked up): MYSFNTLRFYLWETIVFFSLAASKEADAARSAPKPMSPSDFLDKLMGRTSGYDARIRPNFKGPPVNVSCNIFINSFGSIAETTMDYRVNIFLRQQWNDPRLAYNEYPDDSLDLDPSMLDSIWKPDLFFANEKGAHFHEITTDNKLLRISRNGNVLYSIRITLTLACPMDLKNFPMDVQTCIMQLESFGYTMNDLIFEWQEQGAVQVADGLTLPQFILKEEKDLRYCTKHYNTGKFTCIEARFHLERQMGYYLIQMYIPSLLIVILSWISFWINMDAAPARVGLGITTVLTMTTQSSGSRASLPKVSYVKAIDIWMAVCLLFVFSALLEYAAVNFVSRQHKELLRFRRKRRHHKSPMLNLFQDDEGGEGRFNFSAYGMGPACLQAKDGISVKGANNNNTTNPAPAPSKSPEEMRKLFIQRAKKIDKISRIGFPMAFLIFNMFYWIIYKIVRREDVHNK
# Small conductance calcium-activated potassium channel protein 1 (Rattus norvegicus), sequence (P70606 whole entry, looked up): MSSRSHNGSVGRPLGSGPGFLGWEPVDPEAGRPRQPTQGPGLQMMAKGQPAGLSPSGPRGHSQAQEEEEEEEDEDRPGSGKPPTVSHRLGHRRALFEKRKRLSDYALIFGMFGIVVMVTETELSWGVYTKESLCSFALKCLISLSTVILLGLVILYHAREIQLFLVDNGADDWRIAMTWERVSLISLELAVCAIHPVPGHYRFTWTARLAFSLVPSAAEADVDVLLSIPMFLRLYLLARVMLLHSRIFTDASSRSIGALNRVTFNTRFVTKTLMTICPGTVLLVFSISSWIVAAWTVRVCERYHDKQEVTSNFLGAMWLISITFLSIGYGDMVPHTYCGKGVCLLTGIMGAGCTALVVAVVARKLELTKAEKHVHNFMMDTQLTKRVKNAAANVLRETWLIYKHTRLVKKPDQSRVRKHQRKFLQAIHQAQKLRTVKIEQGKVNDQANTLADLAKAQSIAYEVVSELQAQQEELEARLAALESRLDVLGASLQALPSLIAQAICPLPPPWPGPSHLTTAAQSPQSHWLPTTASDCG
structure (smiles),measurement,setting,value
COc1ccc2sc(C(=O)Nc3nnn[nH]3)c(OC(C)C)c2c1,outcome,[1],inactive
same,AC50,[2],25 µM (active)
Cc1c(-c2cccnc2)c2ccccc2n1CCCCC(=O)O,AC50,[2],9.13 µM (active)
O=C(OC[C@H]1O[C@@H](OC(=O)c2cc(O)c(O)c(OC(=O)c3cc(O)c(O)c(O)c3)c2)[C@H](OC(=O)c2cc(O)c(O)c(OC(=O)c3cc(O)c(O)c(O)c3)c2)[C@@H](OC(=O)c2cc(O)c(O)c(OC(=O)c3cc(O)c(O)c(O)c3)c2)[C@@H]1OC(=O)c1cc(O)c(O)c(OC(=O)c2cc(O)c(O)c(O)c2)c1)c1cc(O)c(O)c(OC(=O)c2cc(O)c(O)c(O)c2)c1,AC50,[2],0.715 µM (active)
CCC(C)(C)C(=O)O[C@H]1C[C@@H](C)C=C2C=C[C@H](C)[C@H](CC[C@@H]3C[C@@H](O)CC(=O)O3)[C@H]21,outcome,[1],inactive
CC(=O)OC[C@H]1O[C@@](COC(C)=O)(O[C@H]2O[C@H](COC(C)=O)[C@@H](OC(C)=O)[C@H](OC(C)=O)[C@H]2OC(C)=O)[C@@H](OC(C)=O)[C@@H]1OC(C)=O,outcome,[3],inactive
O=C(O)CCN(C1(C(=O)NO)CCCC1)S(=O)(=O)c1ccc(Oc2ccc(F)cc2)cc1,AC50,[3],7.72 µM (active)
CC[C@H]1CC[C@H](NCc2cc3c(cc2OC)[C@H]2C[C@H]2C(=O)N3C)[C@H](c2ccccc2)N1,AC50,[4],3.79 µM (active)
same,AC50,[5],16 µM (active)
CCOC(=O)COc1ccc2c(c1)CC(NCC(O)c1cccc(Cl)c1)CC2 (stereo not given),AC50,[6],21.5 µM (active)
same,AC50,[5],32 µM (active)
Cc1[nH]cnc1C[C@H]1CCc2c(C)c3ccccc3n2C1=O,AC50,[6],4.76 µM (active)
same,outcome,[4],inactive
same,AC50,[3],9.14 µM (active)
same,AC50,[5],12.2 µM (active)
CC(C)CC(C)(O)C#CC(C)(O)CC(C)C (stereo not given),outcome,[6],inactive
COc1cccc(-c2ccc(/C=C\CN3CCCCCC3)cc2Cl)c1,AC50,[6],5.95 µM (active)
same,AC50,[2],8.04 µM (active)
same,outcome,[7],inactive
same,AC50,[4],0.665 µM (active)
same,AC50,[3],10.5 µM (active)
same,outcome,[8],inactive
same,AC50,[5],12.3 µM (active)
CC/C(=C\C(=N/O)C(N)=O)C(C)[N+](=O)[O-] (stereo not given),outcome,[8],inactive
O=c1[nH]c2ccc(S(=O)CCN3CCC(Cc4ccc(F)cc4)CC3)cc2o1 (stereo not given),outcome,[1],inactive
same,outcome,[9],inactive
same,AC50,[5],1.21 µM (active)
Nc1ccc(Nc2ccccc2)cc1,outcome,[6],inactive
same,outcome,[5],inactive
COC(=O)CC(=O)OC,outcome,[1],inactive
CCOC(=O)c1ccc(C2CCC(NC[C@H](O)COc3ccc(O)c(NS(C)(=O)=O)c3)CC2)cc1 (stereo not given in full),AC50,[6],10.1 µM (active)
same,AC50,[4],7.7 µM (active)
same,AC50,[5],9.42 µM (active)
COCCOc1cc2cc(C(=O)NC3CCN(C(C)C)CC3)n(CC(=O)Nc3ccc(Cl)cn3)c2cn1,AC50,[4],5.21 µM (active)
same,AC50,[5],12.8 µM (active)

# From PubChem BioAssay (EPA / NIEHS)
